Rows were chosen to be rich in hits. Some 21% of all compounds tested hit in one or more screens of this group.
DT40 TDP1 no CPT: qHTS for Inhibitors of human tyrosyl-DNA phosphodiesterase 1 (TDP1): qHTS in cells in absence of CPT; DT40 Tdp1-/- hTDP1 cells, no CPT, ATP luminescence, 48 h; Potency, µM (top dose mostly 46.2 µM), for the others: at the top dose activity change, negative = growth inhibition, hits mostly inhibitors; hit rate 15% among 420,000; note: potency is the fitted concentration of half-maximal effect; % is set by controls: 0 for no effect and ±100 for the full control effect; nearly all actives have a fitted effect of over 55% in size
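Cells were dispensed at 400 per well, compounds added by pin tool, plates incubated ≥48 hr at 37 °C, then CellTiter-Glo added for 30 min at room temperature before luminescence reading. Line: DT40 Tdp1-/- complemented with hTDP1; camptothecin omitted.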
ClpP mod: qHTS Assay for Activators of ClpP. AID 651965, 2013. Potency, µM (top dose mostly 57.5 µM), for the others: at the highest dose activity change, negative = active. hit rate 1.9% among 340,000. purified B. subtilis ClpP, FRET peptide cleavage, 20 min. ATP-dependent Clp protease proteolytic subunit (Bacillus subtilis (strain 168)), P80244; active = well fitted falling curve with a large enough effect; inconclusive = small, poorly fitted or top-dose-only effect; inactive = no such curve, though single readings can be large or run the other way; note: potency is the fitted concentration of half-maximal effect; the source files actives as falling curves though it sought activators and does not explain the sign; nearly all actives have a fitted effect of over 65% in size
Target sequence (P80244 whole entry, looked up): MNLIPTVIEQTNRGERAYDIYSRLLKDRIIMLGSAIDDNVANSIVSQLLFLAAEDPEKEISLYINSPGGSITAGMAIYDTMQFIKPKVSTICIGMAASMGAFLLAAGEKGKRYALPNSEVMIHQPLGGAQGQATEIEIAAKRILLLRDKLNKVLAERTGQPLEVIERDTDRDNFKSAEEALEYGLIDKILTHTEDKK
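Purified B. subtilis ClpP, 10 microg/mL final in Tris/HCl pH8 with KCl, BSA, glycerol and Tween-20, cleaved an Abz/nitrotyrosine-quenched decapeptide. Fluorescence (ex 320, em 430) was read at 0 and 20 min at room temperature. Delta was normalized to 5.8 microM ADEP and DMSO/no-enzyme controls.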
IL-1B inflam inh: inhibitors of inflammasome signaling (IL-1 beta secretion) | hit rate 4.7% among 360,000 | activity change, % at 57.5 µM | THP-1 LPS/ATP IL-1B secretion, AlphaLISA, 16 h; hits give low values | AID 743279; in the data active = activity change below about -50%; inconclusive = mostly about -30% to -49%; note: % is set by controls: 0 for no effect and ±100 for the full control effect
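Secreted IL-1B measured by AlphaLISA bead assay after 16 h compound exposure of THP-1 cells; compounds (final up to 57.5 uM) added 1 h before LPS (250 ng/mL) and ATP (1.25 mM) stimulation; lower signal means less secretion.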
DRD3 antagonist: blocks the human D3 dopamine receptor. P35462. D3R cells, DiscoveRx beta-arrestin luminescence, antagonist mode; hits give low values. max response, negative = inhibition, %. hit rate 2.5% among 360,000. AID 652054; in the data active = max response below about -50%; inconclusive = no clear call, values can overlap the other calls; note: % is set by controls: 0 for no effect and ±100 for the full control effect
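Cells plated overnight at 1500 cells/well, then exposed to library compounds with dopamine controls for 90 minutes at 37 degrees C. DiscoveRx reagent added for 30–60 minutes at room temperature; luminescence read, quantitative HTS format.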
DT40 TDP1 CPT: DT40-hTDP1 cell growth loss with CPT; hit rate 12% among 420,000; chicken DT40 Tdp1-/-;hTDP1 cells + 20 nM CPT, ATP luminescence, 48 h; Potency, µM (top dose mostly 46.2 µM), without a hit: top-dose activity change, negative = growth inhibition, most hits filed as inhibitors; note: potency is the fitted concentration of half-maximal effect; % is set by controls: 0 for no effect and ±100 for the full control effect; nearly all actives have a fitted effect of over 55% in size
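Cell growth measured by CellTiter-Glo luminescence after a minimum 48 h, 37 C compound exposure with 20 nM CPT in Tdp1-knockout DT40 cells stably expressing hTDP1, seeded 400/well; qHTS titration format.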
DRD3 agonist: activates the human D3 dopamine receptor | max activation, % | AID 652048 | P35462 | D3R DiscoveRx beta-arrestin cells, luminescence, 90 min | hit rate 0.58% among 410,000; in the data active = max activation above about 30%; note: 0% is about no effect
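Agonist mode: compounds and dopamine controls were applied to plated cells for 90 min at 37 degrees C after an overnight attachment at 1500 cells/well. Luminescent read-out followed 30 - 60 minutes at room temperature with DiscoveRx detection reagent.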
* marks the source's active call; other numbers are inactive results; ? = inconclusive; / = not tested or not shown. Unless noted, calls come from the whole dose curve; as a rule, active = well fitted inhibition curve with a large enough effect; inconclusive = small, poorly fitted or top-dose-only effect; inactive = flat fitted curve, though single readings scatter.

SMILES	DT40 TDP1 no CPT	ClpP mod	IL-1B inflam inh	DRD3 antagonist	DT40 TDP1 CPT	DRD3 agonist
COc1ccc(N2CC(NC(=O)C(c3ccccc3)c3ccccc3)CC2=O)cc1OC (stereo not drawn)	?	-0.9%	/	/	?	1.5
COc1cc(C2NC(=O)NC(O)(C(F)(F)F)C2C(C)=O)cc(OC)c1OC (stereo not drawn)	-30.0%	-2.8%	0.0	5.6	-17.1%	-13.6
CCOC(=O)c1c(NC(=O)COC(=O)c2cccnc2OCC)sc(C(=O)N(CC)CC)c1C	18.4µM*	/	-60.1*	26.9	?	23.8
COC(=O)Cn1c(=NC(=O)C2COc3ccccc3O2)sc2cc(S(N)(=O)=O)ccc21 (stereo not drawn)	18.4µM*	0.9%	-52.5*	-4.7	?	-0.5
Cc1cccc(N2CCN(CC(=O)Nc3nccs3)CC2)c1C	-24.0%	-1.1%	45.7	-7.1	-10.9%	-4.1
NC(CCc1ccccc1)c1csc(Nc2cnccn2)n1 (stereo not drawn)	13µM*	-3.6%	-24.4	-14.4	23.1µM*	5.0
O=C(NCCN1CCCCC1)c1cc(COc2c(F)cccc2F)on1	11.5%	-3.1%	-4.0	-61.7*	-25.3%	-28.4
O=C(CSc1nnc(COc2ccccc2)n1-c1ccccc1)c1cccs1	20.6µM*	-1.4%	?	2.8	18.4µM*	-10.3
CCOc1ccc(C(=O)Nc2ccc(C(=O)OCc3cc(=O)n4nc(CC)sc4n3)cc2)cc1	?	-15.2%	/	/	-10.7%	6.6
CCN(CC)C(=O)Cn1c(C)c(/C=C/c2cc[n+](C)cc2)c2ccccc21	?	-3.4%	-26.8	-5.8	?	-0.5
O=c1c(-c2ccc(F)c(F)c2)nc2cncnc2n1Cc1ccc(F)cc1	16.4µM*	/	/	/	14.6µM*	/
COc1cccc(CC(=O)NNC(=O)CN(C)S(=O)(=O)c2ccc(C)cc2)c1	10.1%	1.1%	5.0	-2.1	-6.7%	5.0
CCOC(=O)C1CCN(c2nc3ccccc3nc2C(C#N)C(=O)OC(C)COC)CC1 (stereo not drawn)	18.4µM*	?	-2.4	13.9	20.6µM*	1.6
Cc1ccccc1S(=O)(=O)N1C[C@H]2CON(C)[C@H]2C[C@H]1c1cccc(N2CCOCC2)c1	-16.3%	0.4%	-8.8	?	-11.0%	-4.4
O=C(NC1(C(F)(F)F)NC(=O)N(CCc2ccccc2)C1=O)c1ccccc1F (stereo not drawn)	-7.0%	2.5%	/	/	-23.1%	-5.5
CC[C@H]1OC(=O)[C@H](C)[C@@H](O[C@H]2C[C@@](C)(OC)[C@@H](O)[C@H](C)O2)[C@H](C)[C@@H](O[C@@H]2O[C@H](C)C[C@H](N(C)C)[C@H]2O)[C@](C)(O)C[C@@H](C)[C@@H]2N[C@@H](COCCOC)O[C@@H]([C@H]2C)[C@]1(C)O	-9.5%	/	/	/	-4.6%	-8.0
CCOC(=O)c1ccc(NC(=S)NCCc2ccccc2F)cc1	23.1µM*	/	71.9	-14.6	?	-5.1
CC1(C)CC(=O)C(C(C2=C(O)CC(C)(C)CC2=O)c2cccs2)C(=O)C1 (stereo not drawn)	?	1.1%	-96.1*	-2.3	?	14.1
CCN(CC)c1cc(C)c(C#N)c2nc3ccccc3n12	?	-1.0%	30.5	7.1	1.6%	2.8
Cc1ccc(N2CCN(CC(O)COc3cccc4ccccc34)CC2)cc1 (stereo not drawn)	?	0.3%	-21.3	-22.8	?	3.8
COc1cccc(-c2cnc(C(O)c3cc(Cl)cc(Cl)c3)[nH]2)c1 (stereo not drawn)	?	-3.2%	-19.9	?	23.1µM*	-3.7
Cc1ccc(CN2[C@H](C)[C@H](c3ccccc3)OCCS2(=O)=O)cc1	?	-1.9%	/	/	?	/
COc1ccc(C(=O)OCC(=O)c2ccc(CNC(C)=O)s2)cc1	-17.2%	-2.2%	4.9	0.0	-8.9%	-2.4
COc1cc(CNCCO)cc(Br)c1OCc1ccccc1Cl	?	1.5%	-14.8	15.7	23.1µM*	-1.1
COc1cccc(OC)c1OCC(O)CN1CCN(c2ccccc2)CC1 (stereo not drawn)	-27.2%	-9.3%	14.2	-9.0	?	0.6
Cc1sc2nc(SCC(=O)N3CC(C)OC(C)C3)n(C)c(=O)c2c1C (stereo not drawn)	13µM*	0.8%	9.6	23.7	?	25.0
CN(CCOc1ccc(C[C@H](Nc2ccccc2C(=O)c2ccccc2)C(=O)O)cc1)c1ccccn1	-6.5%	/	/	/	0.9%	/
Cc1ccsc1/C=N\NC(=O)Cn1nnc2ccccc21	18.4µM*	-5.0%	11.6	7.6	?	1.4
COc1ccccc1N1CCN(CC(O)c2ccc3cc[nH]c3c2)CC1 (stereo not drawn)	?	-6.1%	-7.4	-82.2*	?	-14.6

Source: PubChem (National Center for Advancing Translational Sciences (NCATS))
